# Source: PubChem BioAssay (NCATS)
# Results filed as inconclusive are left out. Calls of active or inactive are those of the source. Calls follow the shape of the dose curve; as a rule, active = well fitted inhibition curve with a large enough effect; inconclusive = small, poorly fitted or top-dose-only effect; inactive = no such curve, though single readings can be large or run the other way.
# Assay: Primary qHTS for inhibitors of La Crosse Virus (LACV) - induced cell death in SH-SY5Y cells (AID 1508616);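 also: top concentration of the series differs between compounds; 0% = infected DMSO wells and 100% = uninfected DMSO wells; higher means more rescue of cells from virus-induced death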
# Details: SH-SY5Y LACV cytopathicity rescue, ATP luminescence, 6 d; series mostly up to 4.29 µM; activity change: at the top concentration
# Source text: Assay Provider: Karin Peterson Ph.D.
# National Institute of Allergy and Infection Diseases, National Institute of Health
# La Crosse Virus (LACV) is a California serogroup mosquito-borne arbovirus, family Peribunyaviridae, which is an endemic pathogen in North America and can induce a rare, life-threatening neurological disease in children. LACV was first isolated in the early 1960s, from a summer "rural encephalitis" case in La Crosse, Wisconsin, USA. Since then, LACV encephalitis cases have been found in more than twenty states, with most cases in the Mississippi and Ohio River basins. The life cycle of LACV is maintained between the vector, the eastern tree-hole mosquito Aedes triseriatus, and vertebrate hosts including eastern gray squirrels (Sciurus carolinensis) and chipmunks (Tamiasstriatus grinseus). […] Most LACV infections in humans are asymptomatic or induce mild clinical symptoms of fever, headache, lethargy and vomiting. However, in some cases LACV can cause severe neuroinvasive disease, including encephalitis, meningitis, and meningoencephalitis, requiring hospitalization. To date, there is neither a licensed vaccine nor a Food and Drug Administration (FDA) approved antiviral therapy available to prevent or treat LACV encephalitis. The primary treatment for viral encephalitis is palliative care due to the lack of therapeutics. In the current study, we conducted a screen of 4,096 FDA approved and bioactive small molecules against LACV, by screening for rescue of LACV-induced cell death in SH-SY5Y cells.
# LACV-induced cytopathicity assay
# SEQUENCE No. (1,2, 3, etc.); […] (e.g., Cells, Incubation, Reagent, etc.); VALUE and DESCRIPTION.
# 1. Reagent; 2 uL; Cell solution.
# 3. Compounds; 23nL; Compound library
# 4. Reagent; 12 uL; LACV virus
# 6. Reagent; 24 uL; ATPLite (PerkinElmer)
# 7. Time; 5 min; Room temperature
# 8. Detection; Luminescence; View
# NOTES (numbers refer to sequence above)
# 1. Seed 6000 SH-SY5Y cells (ATCC CRL-2266) in 2 microL/well media (DMEM/F12 10% FBS, 1x L-Glutamine, 1x Pyruvate, 1x NEAA, 1x Pen/Strep) in 384-well assay plates (tissue culture treated, white, solid bottom).
# 2. Incubate at 37 degrees C with 5% CO2 for 24 hr.
# 3. Dispense 23 nL/well compounds in DMSO via pin transfer.
# 4. Dispense 12 microL/well of LACV (LACV/human/1978) in media at 0.01 MOI.
# 5. Incubate at for 6 days at 37C 5% CO2
# 6. Dispense 24 microL/well of ATPLite 1step Luminescence assay system (PerkinElmer).
# 7. Incubate for 5 min at room temperature.
# 8. Read luminescence signal (Viewlux plate reader, PerkinElmer). Data was normalized with DMSO control wells containing LACV as 0%, and DMSO control wells without virus as 100%.
row,Structure (SMILES),activity change
1,CC(C)CCCC(C)CCCC(C)CCCCC(C)CCCC(C)CCCC(C)C (stereo not given),-13.5% (inactive)
2,CC(=O)N(CC(O)CN(C(C)=O)c1c(I)c(C(=O)NCC(O)CO)c(I)c(C(=O)NCC(O)CO)c1I)c1c(I)c(C(=O)NCC(O)CO)c(I)c(C(=O)NCC(O)CO)c1I (stereo not given),-3.04% (inactive)
3,CCOc1ccccc1O[C@H](c1ccccc1)[C@H]1CNCCO1,18.2% (inactive)
4,O=C1CC[C@@H](C(=O)O)N1,-0.635% (inactive)
5,NCC1CCC(C(=O)Oc2ccc(CCC(=O)O)cc2)CC1 (stereo not given),10.1% (inactive)
6,Cc1cccc(Nc2ccccc2C(=O)O)c1C,-3.96% (inactive)
7,CCOc1ccc(C(=O)OCCN(CC)CC)cc1,-8.46% (inactive)
8,O=c1[nH]c2cc(C(F)(F)F)c(N3CCOCC3)cc2n(CP(=O)(O)O)c1=O,34.9% (inactive)
9,CCCCCCCCCCCCCCCCN,5.96% (inactive)
10,CN1CC(=O)NC1=N,-4.73% (inactive)
11,C[n+]1ccccc1/C=N/O,-2.89% (inactive)
12,CC(C)(C)NCC(O)COc1cccc2c1CCC(=O)N2 (stereo not given),0.0839% (inactive)
13,CN1CCN(C(=O)C2CCCCC2)CC1,38.2% (inactive)
14,C=CCOc1ccccc1OCC(O)CNC(C)C (stereo not given),1.76% (inactive)
15,C[N+]1(C)CCCC(OC(=O)C(O)(c2ccccc2)c2ccccc2)C1 (stereo not given),-3.28% (inactive)
16,CC(CN(C)C)C(C)(O)Cc1ccc(Cl)cc1 (stereo not given),-3.88% (inactive)
17,Nc1ncnc2c1ncn2[C@@H]1O[C@H](COP(=O)(O)O)[C@@H](O)[C@H]1O,-6.12% (inactive)
18,Cc1ccsc1/C=C/C1=NCCCN1C,-11.2% (inactive)
19,CN1CCCN=C1COC(=O)C(O)(c1ccccc1)C1CCCCC1 (stereo not given),31.4% (inactive)
20,CC(=O)NCc1c(I)c(NC(C)=O)c(I)c(C(=O)O)c1I,-1.02% (inactive)

row,Structure (SMILES),activity change
1,C[C@@H]1O[C@@H](OC[C@H]2O[C@@H](Oc3c(-c4ccc(O)c(O)c4)oc4cc(O)cc(O)c4c3=O)[C@H](O)[C@@H](O)[C@@H]2O)[C@H](O)[C@H](O)[C@H]1O,29.2% (inactive)
2,CC(C)(C)C(=O)OCOC(=O)[C@@H]1N2C(=O)[C@@H](NC(=O)[C@H](N)c3ccccc3)[C@H]2SC1(C)C,17.9% (inactive)
3,Cc1cccc(C)c1NC(=O)CC12CCCN1CCC2,-3.71% (inactive)
4,NS(=O)(=O)c1ccc(C(=O)O)cc1,-2.36% (inactive)
5,CCOc1cc(NC(C)=O)ccc1C(=O)OC,-4.84% (inactive)
6,CC(=O)N[C@@H](CC(C)C)C(=O)O,-4.78% (inactive)
7,NC(=O)N[C@@H](CCC(=O)O)C(=O)O,9.71% (inactive)
8,Cc1ccc2c(c1)c1c3n2CCNC3CCC1 (stereo not given),5.72% (inactive)
9,C[C@@H](N)C(=O)O,-4.91% (inactive)
10,O=C(O)COC(=O)Cc1ccccc1Nc1c(Cl)cccc1Cl,2.9% (inactive)
11,Cc1cc(=O)[nH]c(=S)[nH]1,1.39% (inactive)
12,CC[N+](CC)(CC(=O)Nc1c(C)cccc1C)Cc1ccccc1,-16.7% (inactive)
13,C=CCNC(N)=S,10.4% (inactive)
14,FC(F)(F)C(Cl)Br (stereo not given),8.85% (inactive)
15,O=S1(=O)OC(c2ccc(O)cc2)(c2ccc(O)cc2)c2ccccc21,21.2% (inactive)
16,CCN1CC(CCN2CCOCC2)C(c2ccccc2)(c2ccccc2)C1=O (stereo not given),-15.7% (inactive)
17,OCc1ccc(Cl)cc1Cl,-3.38% (inactive)
18,C[C@]1(Cn2ccnn2)[C@H](C(=O)O)N2C(=O)C[C@H]2S1(=O)=O,20.2% (inactive)
19,CCS(=O)(=O)CCn1c([N+](=O)[O-])cnc1C,-10.9% (inactive)
20,COC(=O)c1ccc(O)cc1,9.88% (inactive)
